Several values for one entry are separate records, joined by “and”; a condition that tells them apart may be missing. Identical values can stand only once. For some of these results: Potency and affinity values are given separately.

Common to all, as to design: scale not given: direction of the effect not stated beside the values
In assay [1] the target is Protein translocase subunit SecA (Escherichia coli (strain K12)) (UniProt P10408). Description: Assay to Identify E. coli SecA ATPase Inhibitors. Conditions: 30 µM. It is filed as functional.
The target of assay [2] is T1, Ubiquitin-activating enzyme e1, putative (Leishmania donovani (strain BPK282A1)) (UniProt E9BSI1).
T1 sequence (whole entry): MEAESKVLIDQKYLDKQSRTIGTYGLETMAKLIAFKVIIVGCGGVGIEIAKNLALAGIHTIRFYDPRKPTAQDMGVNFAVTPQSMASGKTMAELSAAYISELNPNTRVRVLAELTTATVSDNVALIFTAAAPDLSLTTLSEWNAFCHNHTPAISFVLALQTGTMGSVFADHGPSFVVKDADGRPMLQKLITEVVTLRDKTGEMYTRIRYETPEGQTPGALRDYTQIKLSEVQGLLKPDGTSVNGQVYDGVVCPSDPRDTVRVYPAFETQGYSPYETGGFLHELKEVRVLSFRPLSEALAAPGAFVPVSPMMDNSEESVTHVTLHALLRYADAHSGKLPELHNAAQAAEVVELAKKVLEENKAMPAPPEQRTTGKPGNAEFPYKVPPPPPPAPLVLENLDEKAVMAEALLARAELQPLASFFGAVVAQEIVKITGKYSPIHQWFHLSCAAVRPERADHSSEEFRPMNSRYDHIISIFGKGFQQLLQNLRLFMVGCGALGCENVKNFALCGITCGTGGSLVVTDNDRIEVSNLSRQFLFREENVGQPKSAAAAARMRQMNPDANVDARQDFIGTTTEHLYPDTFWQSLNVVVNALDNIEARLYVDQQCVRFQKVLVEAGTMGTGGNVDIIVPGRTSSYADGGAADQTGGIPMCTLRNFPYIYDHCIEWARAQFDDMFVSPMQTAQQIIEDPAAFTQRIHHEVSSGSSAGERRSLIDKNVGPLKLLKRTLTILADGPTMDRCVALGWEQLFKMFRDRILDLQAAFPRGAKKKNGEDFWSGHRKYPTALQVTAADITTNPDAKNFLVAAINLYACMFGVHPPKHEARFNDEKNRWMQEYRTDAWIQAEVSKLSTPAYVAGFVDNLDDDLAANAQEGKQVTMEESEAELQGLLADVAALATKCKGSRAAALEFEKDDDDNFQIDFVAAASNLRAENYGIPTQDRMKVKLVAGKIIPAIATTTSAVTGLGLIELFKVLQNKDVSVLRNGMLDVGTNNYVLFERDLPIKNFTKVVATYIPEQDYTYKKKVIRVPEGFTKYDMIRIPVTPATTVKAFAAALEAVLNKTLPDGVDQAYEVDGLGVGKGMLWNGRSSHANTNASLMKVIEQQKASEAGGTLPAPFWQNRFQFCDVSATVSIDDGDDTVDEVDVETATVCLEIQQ
Nature of the assay: Leishmania donovani Ubiquitin Activating Enzyme (LdE1). The class given is functional. The conditions noted are these: 30 µM.

Assay [3] has as its target Sialic acid-binding Ig-like lectin 9 (Homo sapiens) (UniProt Q9Y336). Description: Hs-Siglec9 ALPHAscreen SOP 20170721. The conditions noted are these: 10 µM. Background: Bead proximity is the source of the signal in Alpha formats.
For the next assay, the system named is Trypanosoma cruzi. Nature of the assay: Trypanosoma cruzi phosphomannomutase and mannose-1-phosphate guanylyltransferase assay. It is filed as functional. The conditions noted are these: 10 µM.
For assay [4], the target named is T2, Arginase-2, mitochondrial (Homo sapiens) (UniProt P78540).
T2 sequence (whole entry): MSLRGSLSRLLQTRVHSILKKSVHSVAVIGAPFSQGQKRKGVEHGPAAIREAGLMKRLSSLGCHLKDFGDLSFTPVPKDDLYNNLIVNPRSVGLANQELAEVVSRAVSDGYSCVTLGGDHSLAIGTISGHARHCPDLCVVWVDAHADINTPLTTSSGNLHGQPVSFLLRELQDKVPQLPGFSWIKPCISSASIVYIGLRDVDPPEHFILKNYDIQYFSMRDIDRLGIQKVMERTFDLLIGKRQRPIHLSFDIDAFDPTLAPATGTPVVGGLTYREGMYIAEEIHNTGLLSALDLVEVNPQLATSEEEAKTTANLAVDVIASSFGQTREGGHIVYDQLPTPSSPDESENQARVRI
Nature of the assay: in vitro enzyme assay to detect the production of urea directly proportional to the activity of Arginase II. Further: in the data most compounds retested in dose-response had high values. The class given is functional.

Assay [5] concerns the target T3, Proteasome subunit beta (Trypanosoma cruzi) (UniProt O96673).
T3 sequence (whole entry): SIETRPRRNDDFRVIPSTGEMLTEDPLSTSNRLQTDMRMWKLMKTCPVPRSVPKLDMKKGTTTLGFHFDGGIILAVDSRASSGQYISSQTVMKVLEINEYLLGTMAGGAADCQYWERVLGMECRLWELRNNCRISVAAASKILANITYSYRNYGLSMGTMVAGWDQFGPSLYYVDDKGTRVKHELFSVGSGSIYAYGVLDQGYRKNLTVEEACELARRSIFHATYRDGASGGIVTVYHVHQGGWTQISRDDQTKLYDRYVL
Nature of the assay: Trypanosoma cruzi proteasome chymotrypsin-like activity (TcProtChymo) assay. Further: in the data most compounds retested in dose-response had high values. It is filed as functional. The conditions noted are these: 9.37 µM.

Another assay deals with N/A. Description: Trypanosoma cruzi proteasome luciferase counter-screen. The class given is functional. Conditions: 9.37 µM.
The species named for a further assay is Homo sapiens. Nature of the assay: To identify inhibition of the IFN signalling (Jak-Stat) pathway via expression of an eGFP reporter gene under the control of an IFN-stimulated response element (ISRE) containing MxA promoter. It is filed as functional. Conditions: 30 µM.
Assay [6] concerns the target T4, Tyrosyl-tRNA synthetase, putative (Trypanosoma cruzi (strain CL Brener)) (UniProt Q4DSP6).
T4 sequence (whole entry): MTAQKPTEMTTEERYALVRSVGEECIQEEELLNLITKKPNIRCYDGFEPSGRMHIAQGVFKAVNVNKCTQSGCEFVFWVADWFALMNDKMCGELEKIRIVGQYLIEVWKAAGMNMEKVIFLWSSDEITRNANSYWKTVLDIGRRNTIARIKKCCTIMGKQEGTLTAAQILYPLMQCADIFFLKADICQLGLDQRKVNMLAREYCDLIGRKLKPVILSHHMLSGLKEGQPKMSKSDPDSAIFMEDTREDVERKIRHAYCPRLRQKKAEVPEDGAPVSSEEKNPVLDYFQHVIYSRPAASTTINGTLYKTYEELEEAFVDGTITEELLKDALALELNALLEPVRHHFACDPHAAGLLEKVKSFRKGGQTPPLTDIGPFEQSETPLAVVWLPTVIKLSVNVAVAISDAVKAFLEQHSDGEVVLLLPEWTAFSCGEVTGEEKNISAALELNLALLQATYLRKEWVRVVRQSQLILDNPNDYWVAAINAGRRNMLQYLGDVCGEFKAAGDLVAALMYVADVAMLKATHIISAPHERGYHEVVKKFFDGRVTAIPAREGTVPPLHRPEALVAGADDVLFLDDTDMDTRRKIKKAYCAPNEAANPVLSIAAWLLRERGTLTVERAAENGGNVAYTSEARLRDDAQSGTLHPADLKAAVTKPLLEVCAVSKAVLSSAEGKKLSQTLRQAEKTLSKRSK
Nature of the assay: Trypanosoma cruzi tyrosyl tRNA synthetase (TcYRS) _High Tyrosine SOP. Further: in the data most compounds retested in dose-response had high values. Conditions: 30 µM. The class given is functional.

Assay [7] has as its target T4, Tyrosyl-tRNA synthetase, putative (Trypanosoma cruzi (strain CL Brener)). Description: Trypanosoma cruzi tyrosyl tRNA synthetase (TcYRS) SOP. It is filed as functional. The conditions noted are these: 30 µM.
In assay [8] the target is Chromo domain-containing protein 1 (Saccharomyces cerevisiae (strain ATCC 204508 / S288c) (Baker's yeast)) (UniProt P32657). Nature of the assay: ScCHD-1 Enzyme Inhibition Assay. Further: in the data most compounds retested in dose-response had high values. The class given is functional. The conditions noted are these: 30 µM.
Chain of Chromo domain-containing protein 1 (Saccharomyces cerevisiae (strain ATCC 204508 / S288c) (Baker's yeast)) (P32657 whole entry, the tested form may be a part): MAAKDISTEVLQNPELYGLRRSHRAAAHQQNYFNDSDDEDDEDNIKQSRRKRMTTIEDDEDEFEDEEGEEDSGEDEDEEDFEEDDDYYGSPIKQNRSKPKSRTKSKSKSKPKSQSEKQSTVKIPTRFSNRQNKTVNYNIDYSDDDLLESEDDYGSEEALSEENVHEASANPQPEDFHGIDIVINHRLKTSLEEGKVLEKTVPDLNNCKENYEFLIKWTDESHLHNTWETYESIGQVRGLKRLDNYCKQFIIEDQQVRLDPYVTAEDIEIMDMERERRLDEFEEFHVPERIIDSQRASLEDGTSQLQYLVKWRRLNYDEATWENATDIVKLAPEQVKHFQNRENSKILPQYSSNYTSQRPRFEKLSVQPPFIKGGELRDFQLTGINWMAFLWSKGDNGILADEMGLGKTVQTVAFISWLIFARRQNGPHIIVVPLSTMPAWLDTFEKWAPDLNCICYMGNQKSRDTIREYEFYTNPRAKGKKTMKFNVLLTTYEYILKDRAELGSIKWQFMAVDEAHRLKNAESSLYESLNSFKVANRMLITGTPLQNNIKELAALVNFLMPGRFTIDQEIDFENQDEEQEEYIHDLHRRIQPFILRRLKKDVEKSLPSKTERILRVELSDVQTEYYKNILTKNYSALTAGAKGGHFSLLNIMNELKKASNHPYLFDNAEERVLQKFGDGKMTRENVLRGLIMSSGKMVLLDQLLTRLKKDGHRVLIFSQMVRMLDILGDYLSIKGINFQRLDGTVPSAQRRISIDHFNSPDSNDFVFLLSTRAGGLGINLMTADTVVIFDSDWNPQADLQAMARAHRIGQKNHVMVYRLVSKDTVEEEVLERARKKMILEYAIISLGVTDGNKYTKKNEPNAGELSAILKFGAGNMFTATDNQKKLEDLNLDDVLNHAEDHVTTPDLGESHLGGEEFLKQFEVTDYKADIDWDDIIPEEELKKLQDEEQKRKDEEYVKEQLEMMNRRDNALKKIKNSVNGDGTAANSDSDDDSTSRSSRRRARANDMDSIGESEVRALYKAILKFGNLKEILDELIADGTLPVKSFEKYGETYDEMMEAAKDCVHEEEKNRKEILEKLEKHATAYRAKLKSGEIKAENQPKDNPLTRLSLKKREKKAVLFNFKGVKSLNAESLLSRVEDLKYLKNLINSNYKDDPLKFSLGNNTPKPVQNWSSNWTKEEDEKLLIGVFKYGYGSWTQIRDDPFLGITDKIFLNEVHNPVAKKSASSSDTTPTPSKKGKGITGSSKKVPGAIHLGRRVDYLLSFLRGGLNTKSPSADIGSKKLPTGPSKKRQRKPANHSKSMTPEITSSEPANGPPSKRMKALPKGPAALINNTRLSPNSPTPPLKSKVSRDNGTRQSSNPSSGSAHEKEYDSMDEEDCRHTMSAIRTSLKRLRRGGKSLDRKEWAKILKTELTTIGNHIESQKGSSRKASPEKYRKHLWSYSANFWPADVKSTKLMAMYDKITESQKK

Chain of Sialic acid-binding Ig-like lectin 9 (Homo sapiens) (Q9Y336 whole entry): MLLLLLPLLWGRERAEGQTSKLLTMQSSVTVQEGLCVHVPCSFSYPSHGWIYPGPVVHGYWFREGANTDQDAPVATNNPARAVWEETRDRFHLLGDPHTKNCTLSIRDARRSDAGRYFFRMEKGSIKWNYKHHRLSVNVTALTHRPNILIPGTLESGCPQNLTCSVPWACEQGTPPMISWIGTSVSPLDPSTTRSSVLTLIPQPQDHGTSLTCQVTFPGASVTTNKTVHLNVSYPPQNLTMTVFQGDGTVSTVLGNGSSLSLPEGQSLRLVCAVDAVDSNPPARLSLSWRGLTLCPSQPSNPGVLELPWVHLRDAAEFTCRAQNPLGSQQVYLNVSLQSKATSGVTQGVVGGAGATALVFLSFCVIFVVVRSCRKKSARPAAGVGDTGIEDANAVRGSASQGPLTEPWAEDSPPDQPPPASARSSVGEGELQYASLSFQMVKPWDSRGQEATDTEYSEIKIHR
Chain of Protein translocase subunit SecA (Escherichia coli (strain K12)) (P10408 whole entry): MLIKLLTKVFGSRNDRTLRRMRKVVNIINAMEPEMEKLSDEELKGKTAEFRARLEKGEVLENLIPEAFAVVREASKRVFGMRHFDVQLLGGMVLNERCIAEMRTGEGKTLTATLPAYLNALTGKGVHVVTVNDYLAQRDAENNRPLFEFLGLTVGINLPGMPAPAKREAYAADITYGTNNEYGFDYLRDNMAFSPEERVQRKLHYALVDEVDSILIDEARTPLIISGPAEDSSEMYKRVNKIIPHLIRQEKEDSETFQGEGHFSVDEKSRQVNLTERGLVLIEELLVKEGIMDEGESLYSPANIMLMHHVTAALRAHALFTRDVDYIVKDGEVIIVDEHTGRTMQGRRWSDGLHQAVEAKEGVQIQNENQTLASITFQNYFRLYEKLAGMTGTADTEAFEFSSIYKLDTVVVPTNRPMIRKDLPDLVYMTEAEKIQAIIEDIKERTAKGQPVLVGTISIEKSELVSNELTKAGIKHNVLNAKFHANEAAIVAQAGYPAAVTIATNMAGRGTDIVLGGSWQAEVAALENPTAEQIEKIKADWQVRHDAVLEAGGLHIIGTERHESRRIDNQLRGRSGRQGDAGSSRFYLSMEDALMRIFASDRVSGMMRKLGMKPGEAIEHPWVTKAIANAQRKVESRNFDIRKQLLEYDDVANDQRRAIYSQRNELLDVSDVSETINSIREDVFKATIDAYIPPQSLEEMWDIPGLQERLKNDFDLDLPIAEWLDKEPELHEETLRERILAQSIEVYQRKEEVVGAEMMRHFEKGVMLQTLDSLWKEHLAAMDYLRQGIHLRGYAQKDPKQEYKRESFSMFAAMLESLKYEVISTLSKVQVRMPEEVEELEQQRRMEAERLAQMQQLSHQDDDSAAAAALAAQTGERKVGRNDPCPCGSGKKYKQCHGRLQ

Take `O=C(NCCCN1CCOCC1)c1ccn(-c2ccc3ccccn23)n1`: the Percent Effect in assay [1] is -0.779%; in [2], 6.49%; in assay [3], 1.13%; in the assay on Trypanosoma cruzi it was -2.43%; in [4] (33.3 µM), -4.05%; in [5] it was 30.3% and 30.6% and 42.5%. The Percent Effect was 15% and 12% in the assay on N/A; 5.6% in the assay filed under Homo sapiens; 8.95% in assay [6]; 7.69% in assay [7]; 1.74% in [8].
For the molecule `CS(=O)(=O)N1CCN(C(=O)Cn2ccc3c(Cl)cccc32)CC1`, the Percent Effect in [1] was -4.17%; in [2], -2.7%; in assay [3], -2.63%; with Trypanosoma cruzi it was -7.08%; in assay [4] (30 µM), 5.95%; in assay [4] (33.3 µM) it was -3.15%. The Percent Effect is 18.1% in [5]; 4.83% in the assay filed under Homo sapiens; 2.66% in assay [6]; 2.44% in assay [7]; -0.985% in [8].
As to `c1ccc(-c2cnc(CNC3CCCN(c4cccnn4)C3)o2)cc1` (stereo not given), the Percent Effect in assay [1] is -1.65%; in assay [2], -23.1%; in assay [3] it was 5.28%; in the assay on Trypanosoma cruzi it was 6.48%; in assay [4] (33.3 µM), 1.23%; in assay [5], 0.0853%. For the same molecule, the Percent Effect in the assay listed under Homo sapiens was 7.96%; in [6], 14.8%; in [7], 22.9%; in assay [8] it was -1.17%.
As to `CN1CCOC(CNC(=O)CCCOc2ccccc2F)C1` (stereo not given), the Percent Effect in [1] is -2.16%; in assay [2] it was 12.8%; in assay [3], 3.45%; in the assay on Trypanosoma cruzi it was 1.6%; in assay [4] (33.3 µM) it was 2.87%; in assay [5], 18.5%. The Percent Effect was 18.2% in the assay filed under Homo sapiens, 10.1% in [6], 22.9% in assay [7] and -4.86% in assay [8].
On to `Cc1ncsc1-c1nnc(C2CCN(CC3CCCCC3)CC2)o1`, for which the Percent Effect is 1.3% in assay [1]; 14.7% in assay [2]; -11.6% in assay [3]; -1.97% in the assay on Trypanosoma cruzi; 0.443% in assay [4] (33.3 µM); 14.8% in assay [5]. The Percent Effect in the assay listed under Homo sapiens is 25.8%; in [6], -3.17%; in assay [7], 5%; in assay [8] it was -21.3%.
`Cc1noc(C2CCN(Cc3cc(=O)n(C)c(=O)n3C)CC2)n1`: the Percent Effect in [1] was -4.76%; in assay [2] it was 16%; in assay [3], 3.89%; in the assay with Trypanosoma cruzi, 0.602%; in assay [4] (33.3 µM), 0%; in assay [5], 13.2%. For the same molecule, the Percent Effect in the assay listed under Homo sapiens was 15.2%; in assay [6], 3.68%; in assay [7] it was 12.8%; in assay [8] it was -9.16%.
In the case of `CCCN(CC)C(=O)c1cc2c(c3ccccc3n2C)n1C(=O)N(C)C`, the Percent Effect in [1] was -6.54%; in [2], 11.7%; in assay [3], 4.77%; in the assay with Trypanosoma cruzi, 0.292%; in assay [4] (33.3 µM) it was 4.05%; in assay [5], 6.27%. Further, the Percent Effect in the assay listed under Homo sapiens is -7.65%; in assay [6] it was 6.84%; in assay [7], 10.3%; in [8], -0.293%.
Consider `Cc1nc(-c2nnc[nH]2)sc1C(=O)N(Cc1cccnc1)C1CC1`, for which the Percent Effect was -4.44% in [1]; 12.8% in assay [2]; -5.72% in assay [3]; 6.67% in the assay on Trypanosoma cruzi; -0.41% in [4] (33.3 µM); 7.42% in assay [5]. The Percent Effect is 9.73% in the assay listed under Homo sapiens, 2.39% in [6], 18.1% in assay [7] and -6.07% in [8].
Regarding `Cc1ccc(NC(=O)C2=CN=S=N2)cc1`, the Percent Effect was 1.26% in assay [1]; 17.3% in assay [2]; -13.9% in [3]; 3.94% with Trypanosoma cruzi; 0% in assay [4] (33.3 µM); 84.2% and 80.5% and 69% in [5]. Further, the Percent Effect with N/A was 45.6% and 45.1%; in the assay filed under Homo sapiens, 21.4%; in assay [6] it was 4.23%; in assay [7], 10%; in assay [8], -20.4%.
Turning to `c1ccc(-c2ccc(C3CNCCO3)nc2)cc1` (stereo not given), the Percent Effect in [1] is -1.91%; in assay [2], 14.7%; in [3] it was -4.38%; with Trypanosoma cruzi, -2.37%; in assay [4] (33.3 µM), -3.1%; in assay [5], 41% and 49.8% and 42.6%. Also, the Percent Effect with N/A was 18% and 21%; in the assay filed under Homo sapiens, -23.6%; in [6], 3.17%; in assay [7] it was 7.5%; in assay [8], -25.7%.
For `COc1cccc(-c2noc(C3CCN(Cc4cccs4)C3)n2)c1` (stereo not given), the Percent Effect in assay [1] is 4.18%; in [2] it was 4%; in assay [3], -7.16%; in the assay on Trypanosoma cruzi it was -5.33%; in [4] (33.3 µM), 1.77%; in assay [5], 57.3% and 54.2% and 60.1%. Also, the Percent Effect in the assay on N/A was 26.2% and 26.8%; in the assay listed under Homo sapiens it was 16%; in assay [6], -3.17%; in assay [7], 7.5%; in [8], -23.7%.

(Values after ChEMBL document CHEMBL3988442, “University of Dundee, Small-Polar-MMV Screening Library” (2021).)
